Bioassay records as filed in PubChem BioAssay.
A selection: hits, their analogues and other compounds. The true share with any hit is near 10%.
Six1-Eya2 blk = blocks human Six1 binding to Eya2; Q15475+O00167; AlphaScreen GST-Six1/His-Eya2 binding, biochemical; stronger effect = lower value; activity change, % (concentration not given with the values); 360,000 compounds, 0.56% hits; in the data active = activity change below about -65%; inconclusive = mostly about -30% to -63%; also: % is scaled to controls: 0 for no effect and ±100 for the full control effect
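AlphaScreen with GST-Six1 and His-Eya2 (5X mix: 250 nM and 500 nM), glutathione donor and nickel acceptor beads; buffer 50 mM Tris pH 8.0, 300 mM NaCl, 1 mM TCEP; 1 h at 37 C in the dark.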
HP1b binding inh = inhibitors of HP1-beta chromodomain binding to methylated histone tails; P83916; AlphaScreen HP1-beta / biotin-H3K9me3 peptide binding; 390,000 compounds, 0.56% hits; Potency, µM (series often up to 114 µM), inactives show top-dose activity change, negative = inhibition, usual class: inhibitors; also: potency is read from the fitted curve at half-maximal effect; nearly all actives have a fitted effect of over 70% in size
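AlphaScreen: HP1-beta (50 nM) preformed 30 min with biotin-H3(1-18)K9me3 peptide (50 nM) in PBS pH 7.4, 0.01% Tween-20. Compound added for 30 min at RT, then streptavidin donor/nickel chelate acceptor beads (10 ug/mL) for 30 min.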
G9a block = inhibitors of human histone lysine methyltransferase G9a | Q96KQ7 | G9a H3K9 monomethylation, AlphaScreen, 2 h | Potency, µM (titrated, usually from 102 µM), for the others: at the top dose activity, negative = inhibition, actives largely listed as inhibitors | 350,000 compounds, 8.8% hits; also: potency is read from the fitted curve at half-maximal effect; % is scaled to controls: 0 for no effect and ±100 for the full control effect; nearly all actives have a fitted effect of over 75% in size
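G9a (20 nM) was preincubated 15 min with compound, then reacted 2 h at room temperature with 500 nM biotin-H3K9 peptide and 20 µM SAM. Monomethyl-H3K9 detected by AlphaScreen using anti-H3K9me1 antibody.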
CtBP-E1A blk = blocks the CtBP interaction with E1A; AlphaScreen GST-E1A/His-CtBP binding, 1536-well; stronger effect = lower value; activity change, % (test concentration not listed); 340,000 compounds, 0.49% hits; in the data active = activity change below about -65%; inconclusive = mostly about -30% to -63%; also: % is scaled to controls: 0 for no effect and ±100 for the full control effect
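GST-E1A and His-tagged CtBP (125 nM each as 5X stock) were preincubated with pin-transferred compound for 2 h at 37 °C in the dark, then glutathione donor and nickel acceptor beads were added for 1 h before AlphaScreen reading.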
BAZ2B block = inhibitors of human BAZ2B bromodomain; Q9UIF8; AlphaScreen BAZ2B-H3K14Ac peptide displacement; Potency, µM (highest dose often 114 µM), without a hit: top-dose activity change, negative = inhibition, hits mostly inhibitors; 360,000 compounds, 4.4% hits; AID 504333; also: potency is read from the fitted curve at half-maximal effect; % is scaled to controls: 0 for no effect and ±100 for the full control effect; nearly all actives have a fitted effect of over 60% in size
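BAZ2B 50 nM plus b-H3(5-23)K14Ac 50 nM, PBS pH 7.4/0.01% Tween-20, 30 min RT; compound added (max 110 uM), 30 min RT; streptavidin donor/Ni-chelate acceptor beads 10 ug/mL final, 20 min dark; AlphaScreen read.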
JMJD2A Tudor = inhibitors of human JMJD2A Tudor domain; AlphaScreen JMJD2A-Tudor / H3K4me3 peptide binding; Potency, µM (highest dose often 114 µM), for the others: top-dose activity change, negative = inhibition, hits mostly inhibitors; 390,000 compounds, 4.4% hits; AID 504339; also: potency is read from the fitted curve at half-maximal effect; % is scaled to controls: 0 for no effect and ±100 for the full control effect; nearly all actives have a fitted effect of over 50% in size
Target sequence (O75164 whole entry, looked up, the tested form may be a part): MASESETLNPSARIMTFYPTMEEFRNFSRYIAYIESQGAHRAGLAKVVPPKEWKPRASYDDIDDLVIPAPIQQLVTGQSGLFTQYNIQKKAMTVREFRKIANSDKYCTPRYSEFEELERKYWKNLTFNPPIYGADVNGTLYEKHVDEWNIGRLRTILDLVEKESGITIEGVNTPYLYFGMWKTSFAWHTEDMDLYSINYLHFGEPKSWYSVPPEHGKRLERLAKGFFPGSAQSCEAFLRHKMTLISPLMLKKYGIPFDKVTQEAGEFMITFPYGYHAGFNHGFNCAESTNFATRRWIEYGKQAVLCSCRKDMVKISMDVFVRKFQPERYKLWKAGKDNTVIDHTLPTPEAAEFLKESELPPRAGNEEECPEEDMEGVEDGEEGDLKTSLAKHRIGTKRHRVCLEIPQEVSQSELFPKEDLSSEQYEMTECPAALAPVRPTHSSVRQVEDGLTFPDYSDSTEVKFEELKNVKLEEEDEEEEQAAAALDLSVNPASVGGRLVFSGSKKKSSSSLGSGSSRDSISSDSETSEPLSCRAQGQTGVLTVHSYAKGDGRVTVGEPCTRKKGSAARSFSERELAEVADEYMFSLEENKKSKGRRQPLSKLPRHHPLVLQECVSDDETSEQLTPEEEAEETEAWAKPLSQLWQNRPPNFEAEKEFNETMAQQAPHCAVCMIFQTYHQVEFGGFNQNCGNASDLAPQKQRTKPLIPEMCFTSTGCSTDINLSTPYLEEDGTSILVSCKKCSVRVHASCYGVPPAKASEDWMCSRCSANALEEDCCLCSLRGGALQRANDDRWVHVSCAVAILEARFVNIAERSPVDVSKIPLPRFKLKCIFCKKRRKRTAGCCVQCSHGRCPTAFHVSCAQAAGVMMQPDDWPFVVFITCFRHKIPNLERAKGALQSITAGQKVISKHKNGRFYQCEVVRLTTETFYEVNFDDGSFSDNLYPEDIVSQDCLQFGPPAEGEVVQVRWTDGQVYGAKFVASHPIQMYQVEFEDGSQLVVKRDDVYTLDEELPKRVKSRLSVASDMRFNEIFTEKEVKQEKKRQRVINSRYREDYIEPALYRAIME
* hit, by the source's call; ? = inconclusive; nt = no result given; [ ] = remark or other dose. Unless noted, calls follow the shape of the dose curve; as a rule, active = well fitted inhibition curve with a large enough effect; inconclusive = small, poorly fitted or top-dose-only effect; inactive = no such curve, though single readings can be large or run the other way.

SMILES	Six1-Eya2 blk	HP1b binding inh	G9a block	CtBP-E1A blk	BAZ2B block	JMJD2A Tudor
Cc1ccc(C(=O)NCCSc2c(C)[nH]c3ccccc23)cc1[N+](=O)[O-]	-16.0	3.7%	50.1µM*	-0.2	?	?
Cc1ccc(-n2cc(CN3CCN(Cc4nccn4C)CC3)c(-c3cccc(C)c3)n2)cc1	-18.9	-4.2%	?	-12.1	?	?
COc1ccc(-c2cc(C(=O)Nc3sc4c(c3C(N)=O)CCC(C)C4)no2)cc1 (configuration not stated)	nt	48.4%	-0.8%[59 µM]	nt	0.1%	1.4%
COc1ccc(OC)c(/C=C/c2nc3ccccc3c(=O)n2-c2ccc(F)c(Cl)c2)c1	nt	61.4%	2.3%[59 µM]	nt	2.1%	-3.7%
O=C(N/N=C/c1ccc2cccnc2c1)c1ccco1	-17.0	23.9%	28.2µM*	-1.5	5.3%	-9.0%
COc1cc(/C=C2\C(=O)N(c3ccccc3)N=C2C)ccc1Oc1ccc([N+](=O)[O-])cc1[N+](=O)[O-]	-20.6	?	?	-28.9	44.7µM*	25.1µM*
NNC(=O)c1cc(O)c(O)c(O)c1	-25.2	44.7µM*	8.91µM*	nt	17.8µM*	1.78µM*
CCOC(=O)Nc1ccc2c(c1)N(C(=O)N1CCN(C)CC1)c1ccccc1CC2	-6.7	0.3%	-0.9%	nt	-13.4%	-10.9%
Cc1cc(F)ccc1Oc1cc(NN2CCCCC2)c([N+](=O)[O-])cc1[N+](=O)[O-]	-20.7	-14.7%	?	-16.7	?	?
COc1ccccc1N1C(=O)C2C(c3ccccc3F)NN(C(=O)c3ccc(C)cc3)C2C1=O (configuration not stated)	7.3	35.1%	20µM*	0.0	-3.3%	-16.4%
COc1cccc(/C=C2\SC(=S)N(CCCC(=O)N3CCCCC3)C2=O)c1	-1.1	?	25.1µM*	-8.7	11.2µM*	39.8µM*
O=c1c2cc(F)ccc2[nH]c(=S)n1CCCN1CCOCC1	3.2	26.3%	50.1µM*	3.0	-10.1%	-29.6%
CCc1c(C)sc(NC(=O)c2cc(-c3ccc(OC)cc3)on2)c1C#N	nt	9.0%	10µM*	nt	-2.5%	2.4%
COc1cc(C2Oc3ccccc3C=C2[N+](=O)[O-])cc(OC)c1OC (configuration not stated)	-4.2	-20.0%	nt	nt	35.5µM*	56.2µM*
CNC(=O)c1[nH]cnc1C(=O)Nc1cccc(OC)c1	0.0	16.3%	?	0.0	50.1µM*	-25.8%
Cc1ccccc1OCCNc1cc(N2CCN(CCO)CC2)ccc1[N+](=O)[O-]	-25.3	?	?	-29.3	31.6µM*	?
COc1cc(/C=N/N(CCO)C2=NS(=O)(=O)c3ccccc32)cc(OC)c1OC	-65.5*	57.0%	0.6%	-90.4*	-10.0%	-21.2%
COc1cnc(-c2ccccn2)nc1Oc1ccccc1	?	44.7%	-3.7%	-66.6*	25.1µM*	89.1µM*
CCOc1ccc(C2CC(=O)NC(SCC(=O)OC)=C2C#N)cc1 (configuration not stated)	-2.1	36.0%	70.8µM*	3.4	9.4%	-11.0%
Cc1c(Cl)cccc1NC(=O)Nc1c(C)n(C)n(-c2ccccc2)c1=O	2.5	38.4%	79.4µM*	3.7	-1.4%	-2.1%
Cn1c(-c2ccccc2)cc(=O)cc1-c1ccccc1	2.8	nt	nt	-19.0	nt	nt
Cc1cccc(C)c1OCc1cc(=O)n2ccsc2n1	nt	31.9%	4.6%[59 µM]	nt	-10.7%	-8.3%
CCc1ccccc1NC(=O)CN1C(=O)CCSc2ccc(S(=O)(=O)N3CCCC3)cc21	nt	10.0%[57 µM]	13.3%[59 µM]	nt	-4.1%	-9.6%
O=C(CN1C(=O)COc2ccc(Cl)cc21)Nc1cccc(C(=O)O)c1	nt	16.8%	-0.3%[59 µM]	nt	3.2%	-15.1%
CN(c1nnc(N)s1)C1CCCCC1	0.0	41.0%	39.8µM*	2.7	-1.5%	-1.4%
O=C(CSc1ccccc1C(=O)N1CCCCC1)NCC1CCCCC1	5.9	35.5%	-10.4%	1.7	-0.9%	-29.8%
